This is an account of results in PubChem BioAssay (NCI).

Test [1] can be described thus: NCI Yeast Anticancer Drug Screen. Data for the rad50 strain (AID 155).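 Further: 0% = growth of vehicle-only cultures of the same strain.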 The settings on record: S. cerevisiae rad50 strain growth inhibition; at 50.0 µM; stronger effect = higher value. The method, boiled down:
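Vehicle-treated cultures provide the reference for the growth inhibition reported for compound-exposed, repair-deficient yeast.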

A short description of test [2]: NCI Yeast Anticancer Drug Screen. Data for the mec2-1 strain (AID 157). The settings on record: S. cerevisiae mec2-1 strain, at 50.0 µM, stronger effect = higher value. The method, boiled down:
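Cells of the genetically defined mec2-1 yeast strain are incubated with test compound. Inhibition of growth is calculated against vehicle-treated controls.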

Test [3] in a line: NCI Yeast Anticancer Drug Screen. Data for the sgs1 mgt1 strain (AID 161).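 Further: 0% = growth of cultures given vehicle only.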 The following applies: S. cerevisiae sgs1 mgt1 strain, at 50.0 µM, stronger effect = higher value. Put shortly: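 Read-out: growth inhibition vs vehicle controls. Cells: mutant yeast strain deficient in DNA damage repair.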
The nature of test [4]: NCI Yeast Anticancer Drug Screen. Data for the cln2 rad14 strain (AID 165).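 Further: 0% = growth equal to vehicle treated cultures.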 The settings on record: S. cerevisiae cln2 rad14 strain, at 50.0 µM, stronger effect = higher value. The method, boiled down: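 The screen exposed genetically defined yeast (cln2 rad14) to test compounds and scored growth inhibition relative to vehicle-treated controls.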
Test [5] in a line: NCI Yeast Anticancer Drug Screen. Data for the bub3 strain (AID 167). The settings on record: S. cerevisiae bub3 mutant strain, at 50.0 µM, stronger effect = higher value. Put shortly:
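Mutant yeast screening strain plus compound; vehicle-treated cultures serve as the 0% inhibition reference.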

Test [6] in a line: NCI Yeast Anticancer Drug Screen. Data for the mlh1 rad18 strain (AID 175). The following applies: S. cerevisiae mlh1 rad18 strain growth inhibition; at 50.0 µM; stronger effect = higher value. Put shortly:
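Compound-treated yeast growth, normalised to vehicle controls. Strain bears defined DNA repair mutations.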

“And” between values parts separate entries of the source, which are not always exact repeats. Equal values may be shown once. About 79,000 compounds went through this panel and 15% of them were active in at least one assay; those are over-represented in the sample as a whole. A structure can be active in one record and inactive in another. The source made the active and inactive calls. No stated cut-off is given here; in the data, active means growth inhibition above about 70%; inactive means the rest.

Regarding `O=[N+]([O-])c1ccc(C#Cc2ccc(N(CCCl)CCCl)cc2)cc1`, the growth inhibition was 1.95% (inactive) in test [1]; -8.85% (inactive) in test [2]; 7.5% (inactive) in test [3]; -65.5% (inactive) in test [4]; 9.2% (inactive) in test [5]; -3.95% (inactive) in test [6].

For `Oc1c(Cl)cc(Cl)cc1C1N(Cc2ccc(N(CCCl)CCCl)cc2)CCCN1Cc1ccc(N(CCCl)CCCl)cc1`, the growth inhibition was 8.75% (inactive) in test [1]; 17.2% (inactive) in test [2]; 23.4% (inactive) in test [3]; -3.25% (inactive) in test [4]; 3.7% (inactive) in test [5]; 41.5% (inactive) in test [6].

As to `[N-]=[N+]=NC1C2CC3CC(C2)CC1C3` (centres undefined), the growth inhibition in test [1] is -15.7% (inactive); in test [2], 8.3% (inactive); in test [3], -7.2% (inactive); in test [4], -6.6% (inactive); in test [5], -10.7% (inactive); in test [6] it was -24.8% (inactive).

For the compound `N#CN1CC(C(=O)N2CCCCC2)C=C2c3cccc4[nH]cc(c34)CC21` (centres undefined), the growth inhibition was 9.5% (inactive) in test [1]; -10.8% (inactive) in test [2]; 34.5% (inactive) in test [3]; 0.05% (inactive) in test [4]; 8.95% (inactive) in test [5]; 10.9% (inactive) in test [6].

Take `O=[As](O)(O)Cc1cccc(F)c1`: the growth inhibition is -3.8% (inactive) in test [1]; -7.8% (inactive) in test [2]; -6.65% (inactive) in test [3]; -46.5% (inactive) in test [4]; 2.1% (inactive) in test [5]; -8.35% (inactive) in test [6].

As for `CC(C)(C)C1COP(=S)(C(C)(C)C)OC1` (centres undefined), the growth inhibition is -8.3% (inactive) in test [1]; -5.6% (inactive) in test [2]; -0.55% (inactive) in test [3]; -20.5% (inactive) in test [4]; -0.5% (inactive) in test [5]; -5.15% (inactive) in test [6].

For the compound `Cc1ccc(OP(Oc2ccc(C)cc2)Oc2ccc(C)cc2)cc1`, the growth inhibition is 32.8% (inactive) in test [1]; 10.7% (inactive) in test [2]; -6.35% (inactive) in test [3]; -31.6% (inactive) in test [4]; 29.4% (inactive) in test [5]; 31.5% (inactive) in test [6].

In the case of `NNc1c(C(N)=O)c2c(N)ncnc2n1C1OC(CO)C(O)C1O` (centres undefined), the growth inhibition is -0.6% (inactive) in test [1]; 37.8% (inactive) in test [2]; 4.9% (inactive) in test [3]; 10.5% (inactive) in test [4]; 4.55% (inactive) in test [5]; 19.9% (inactive) in test [6].

For the compound `CCC(=O)C1(c2ccccc2)CCN(C)CC1`, the growth inhibition is -20.7% (inactive) in test [1]; -35.7% (inactive) in test [2]; 12.8% (inactive) in test [3]; -16.5% (inactive) in test [4]; -12.9% (inactive) in test [5]; 6.7% (inactive) in test [6].

Regarding `CC[n+]1cccc2ccccc21`, the growth inhibition is -0.45% (inactive) and 56.5% (inactive) in test [1]; -6.7% (inactive) and 60.2% (inactive) in test [2]; -6.7% (inactive) and 73.5% (active) in test [3]; -11.2% (inactive) and 5.65% (inactive) in test [4]; -4.9% (inactive) and 20.5% (inactive) in test [5]; -25.2% (inactive) and 66.7% (inactive) in test [6].

Turning to `O=P(O)(O)c1ccccc1.[Zn+2]`, the growth inhibition in test [1] was 13.9% (inactive); in test [2] it was 16.4% (inactive); in test [3], -0.45% (inactive); in test [4] it was -14% (inactive); in test [5] it was 18.1% (inactive); in test [6], 24.2% (inactive).

Turning to `CO/C=C/c1ccc2c(c1)OCO2`, the growth inhibition in test [1] was 34.6% (inactive); in test [2], 25.5% (inactive); in test [3], 16.7% (inactive); in test [4], 10.2% (inactive); in test [5] it was 12.7% (inactive); in test [6], -10.8% (inactive).

Regarding `[Cl][Hg][c]1cccc(I)c1N=Nc1ccccc1`, the growth inhibition was 81.9% (active) in test [1]; 21.3% (inactive) in test [2]; 66.2% (inactive) in test [3]; 4.9% (inactive) in test [4]; 2.25% (inactive) in test [5]; 69.8% (inactive) in test [6].

As to `CNC(=O)Oc1cc(OC)ccc1C(=O)c1ccccc1`, the growth inhibition in test [1] was 2.45% (inactive); in test [2] it was 6.85% (inactive); in test [3] it was 32.6% (inactive); in test [4], -21.6% (inactive); in test [5], 5.35% (inactive); in test [6] it was 47% (inactive).

Regarding `C[Si](C)(C)C#CC#C[Si](C)(C)C.[Ni].[Ni].[Ni].[Ni].[c-]1[c-][c-][cH-][c-]1.[c-]1[c-][c-][cH-][c-]1.[c-]1[c-][c-][cH-][c-]1.[c-]1[c-][c-][cH-][c-]1`, the growth inhibition in test [1] is 11.7% (inactive); in test [2] it was 5.5% (inactive); in test [3], -5.05% (inactive); in test [4] it was 9.2% (inactive); in test [5] it was -2.85% (inactive); in test [6], -5.85% (inactive).

As to `C/C=C(\CC)C1(C(C)C)C(=O)NC(=O)NC1=O`, the growth inhibition in test [1] was 12.2% (inactive); in test [2] it was -1.35% (inactive); in test [3] it was -6.3% (inactive); in test [4], -33.9% (inactive); in test [5], 2% (inactive); in test [6] it was 10.4% (inactive).

Turning to `COc1ccc2c(c1OC)C[C@@H]1c3c(cc4c(c3-2)OCO4)CCN1C`, the growth inhibition is 21.2% (inactive) in test [1]; -30.2% (inactive) in test [2]; -23.6% (inactive) in test [3]; -14.6% (inactive) in test [4]; -0.6% (inactive) in test [5]; -56.5% (inactive) in test [6].

`CC(O)CN(CCN(CC(C)O)CC(C)O)CC(C)O.O=[N+]([O-])O.[Cu+2]` (centres undefined): the growth inhibition was 6.05% (inactive) in test [1]; -54% (inactive) in test [2]; -27.2% (inactive) in test [3]; -35.6% (inactive) in test [4]; -29.6% (inactive) in test [5]; 5.15% (inactive) in test [6].

As to `CCC1C2CC3C4N(C)c5ccccc5C45CC(C2C5O)N3C1O` (centres undefined), the growth inhibition was 20.9% (inactive) and -6.8% (inactive) and -4.75% (inactive) in test [1]; -7.75% (inactive) and 5.2% (inactive) and -40.8% (inactive) in test [2]; -16.9% (inactive) and 15.7% (inactive) and -14.2% (inactive) in test [3]; -17.9% (inactive) and -3.4% (inactive) and -0.6% (inactive) in test [4]; 13.6% (inactive) and -10.1% (inactive) and -32.2% (inactive) in test [5]; -11.4% (inactive) and -41% (inactive) and -23.6% (inactive) in test [6].
